DAX1 inh-1 = DAX1 (NR0B1) inhibitors, primary screen, cell-based, HEK293, Gal4-DAX1, luciferase luminescence; Nuclear receptor subfamily 0 group B member 1 (Homo sapiens), P51843; HEK293 Gal4-DAX1 luciferase reporter; 0.99% of 340,000 active; AID 504766, 2011; inhibition, % at 6.75 µM;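 active = inhibition above the mean over all tested compounds plus 3 SD, cut at about 4.2% in these data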;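 also: inhibition shows as a rise in luminescence from relieved DAX1 repression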
Target sequence (P51843 207-470 limits assumed): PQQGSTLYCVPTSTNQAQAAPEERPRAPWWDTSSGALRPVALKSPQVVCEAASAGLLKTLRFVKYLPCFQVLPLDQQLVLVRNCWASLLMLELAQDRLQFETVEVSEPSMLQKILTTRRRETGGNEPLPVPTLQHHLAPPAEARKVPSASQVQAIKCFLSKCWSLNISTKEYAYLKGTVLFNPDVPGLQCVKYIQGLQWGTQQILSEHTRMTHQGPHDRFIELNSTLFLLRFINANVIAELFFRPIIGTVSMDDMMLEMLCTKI
DAX1 inh-2 = DAX1 (NR0B1) inhibitors on StAR promoter, primary screen, cell-based, luminescence, SF-1 (NR5A1), full-length DAX-1; inhibition, % at 6.8 µM; 1.1% of 370,000 active; HEK293T StAR-luciferase reporter, SF-1/DAX-1 repression relief;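 active = inhibition above the mean over all tested compounds plus 3 SD, cut at about 3.6% in these data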;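 also: higher inhibition means more luminescence from relief of DAX-1 repression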
hgDAF-12 ag = H. glycines DAF-12 receptor agonists, primary screen, cell-based, luminescence, HEK293, GAL4 fusion, UAS-luciferase | 1.8% of 370,000 active | Nuclear hormone receptor DAF-12 (Heterodera glycines), GAL4 fusion | AID 687014, 2013 | activation, % at 6.8 µM | HEK293 GAL4-hgDAF12 UAS-luciferase reporter, agonist luminescence; normalized to butyrate control;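 active = activation above a cutoff set at the mean of all screened compounds plus 3 SD, cut at about 10% in these data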
hcDAF12 agonist = H. contortus DAF-12 nuclear receptor activators, primary screen, cell-based, luminescence, HEK293, lit1-tk-luc reporter. HEK293 hcDAF-12 lit1-tk-luc reporter; 0% DMSO, 100% Δ7-dafachronic acid. activation, % at 6.8 µM. 1.4% of 370,000 active. AID 652067, 2013;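 active = activation above the mean of all tested compounds plus 3 SD, cut at about 5.5% in these data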
ssDAF12 agonist = S. stercoralis DAF-12 nuclear receptor activators, primary screen, cell-based, luminescence, HEK293, GRIP1 co-expression, lit1-tk-luc | activation, % at 6.8 µM | 1% of 370,000 active | Nuclear hormone receptor DAF-12 (Strongyloides stercoralis) | HEK293 ssDAF-12/GRIP1 lit1-tk-luc reporter; % of 3 µM dafachronic acid response;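 active = activation above the mean over all tested compounds plus 3 SD, cut at about 0.9% in these data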
A number is an active result; i = inactive; nt = no result given. Rows were chosen to be rich in hits. Some 4.1% of all compounds tested hit in one or more screens of this group.

SMILES	DAX1 inh-1	DAX1 inh-2	hgDAF-12 ag	hcDAF12 agonist	ssDAF12 agonist
Cc1cccc(C)c1NC(=O)c1cnn(-c2ccccc2)c1C	i	i	i	i	i
O=C(c1cccc(S(=O)(=O)N2CCCCC2)c1)N1CCc2ccccc21	i	i	i	5.9	i
COc1ccc(NC(=O)CSc2nc3c([nH]c4ccccc43)c(=O)n2C)c(OC)c1	i	i	i	i	0.9
O=C(Cc1ccccc1[N+](=O)[O-])NC1CCN(Cc2ccccc2)CC1	i	i	i	i	1.5
COc1ccc(Cl)cc1NC(=O)Nc1ccc(Br)cn1	i	i	i	6.0	i
COc1ccc(CC(=O)Nc2ccc(-c3cn4ccccc4n3)cc2)cc1	i	i	i	i	i
c1ccc2c(c1)Nc1cc3ccccc3cc1O2	i	i	i	i	0.9
O=C(Nc1nc2ccccc2[nH]1)c1ccc(OC(F)F)cc1	i	i	11	i	i
NC(N)=N/N=C/c1ccccc1OC(F)F	i	i	i	i	i
CC(C)(C)OC(=O)N/N=C\C=C\c1ccc2c(c1)OCO2	i	i	12.6	i	i
CC(C)COc1ccc(-c2nnc(-c3ccco3)o2)cc1	i	3.7	i	i	i
CN(Cc1ccccc1)C(=O)OCc1cn(Cc2cccc(F)c2)nn1	nt	i	i	i	i
Cc1ccccc1OCCCC(=O)NCc1ccco1	4.4	i	i	i	i
COc1cccc(C2Oc3ccccc3C3CC(c4cccs4)=NN32)c1 (configuration not stated)	nt	i	i	5.8	i
COC(=O)[C@]12C[C@H](CC(=O)NCc3cccc(C(F)(F)F)c3)C(=O)N(CCc3ccc(OC)c(OC)c3)C1=C[C@H](C(C)C)O[C@@H]2C1CC1	nt	i	i	i	i
CCc1ccccc1N=Nc1c(N)[nH]n(-c2ccccc2)c1=O	nt	i	10.9	i	i
CCOC(=O)N1CCN(S(=O)(=O)c2ccc(C(=O)N(CCN(C)C)c3nc4ccc(Cl)cc4s3)cc2)CC1	i	i	i	i	i
CC(=O)Oc1ccc(-c2csc(Nc3cccc(C)n3)n2)cc1	5.5	i	i	i	2.4
Cc1noc(C)c1C(=O)NC(Cc1c[nH]c2ccccc12)C(=O)O (configuration not stated)	i	i	i	i	1.2
Nc1nc2c(ncn2[C@@H]2O[C@H](C(=O)N[C@H](Cc3ccccc3)C(=O)NCc3ccc4c(c3)OCO4)[C@@H](O)[C@H]2O)c(=O)[nH]1	nt	i	i	i	i
NC(=O)c1ncn([C@@H]2O[C@H](C(=O)N[C@H](Cc3ccccc3)C(=O)N3CCN(CC(=O)Nc4ccccn4)CC3)[C@@H](O)[C@H]2O)n1	nt	i	i	i	i
Cn1nc(-c2ccc(Cl)cc2)c2cc(C(=O)N3CCCC3)sc21	i	i	i	i	i
CC(C)C[C@@H]1COc2cc(N3CCOCC3)ccc2S(=O)(=O)N1	nt	i	i	i	i
Cc1ccc(CCNC(=O)C2CCN(S(=O)(=O)N3CCC4(CC3)OCCO4)CC2)cc1	i	i	i	6.0	i
Nc1ccccc1SCC(=O)Nc1ccc2c(c1)OCO2	i	4.2	i	i	i
SMILES	DAX1 inh-1	DAX1 inh-2	hgDAF-12 ag	hcDAF12 agonist	ssDAF12 agonist
CCCCCC(=O)OCc1ccc(C2=CC(=O)CC(C)(C)C2=O)cc1	i	4.2	i	i	i
Cc1ccc(-c2nc3ccccc3n2C)o1	i	3.8	11.3	i	i
Cc1cc(C)c2c(N)c(C(=O)Nc3ccccc3F)sc2n1	5.3	i	11	i	i
O=C(NC1CCCCC1)C(c1ccc(F)cc1)N(C(=O)c1csnn1)C1CCCC1 (configuration not stated)	i	i	i	i	i
CC(=O)Nc1ccc(Nc2cc(C)nc3c(-c4ccccc4)cnn23)cc1	i	i	i	i	i
Cc1ccc(CN(C)C(=O)C2CCN(C(=O)Nc3ccccc3)CC2)o1	i	i	i	i	i
O=C(CN1C(=O)NC2(CCCCCC2)C1=O)c1ccc(F)cc1	i	i	i	i	i
CCCCOC(=O)/C=C\C(=O)OCCCC	6.9	i	i	i	i
COc1ccccc1NC(=O)Nc1nc(CC(=O)NCc2cccnc2)cs1	4.8	i	i	i	i
COc1cccc(C2N(c3ccc(Cl)cc3)C(=O)C3CCCN32)c1 (configuration not stated)	6.4	i	i	i	i
COc1ccc(NCc2cc3cc(OC)ccc3[nH]c2=O)cc1	i	i	i	i	i
Cc1ccc(Nc2n[nH]c(=S)s2)cc1	i	i	i	i	i
COC(=O)c1c(-c2ccc(OC)cc2)c2c(c3c4cc(OC)ccc4n(S(=O)(=O)c4ccc(C)cc4)c13)C(=O)N(C)C2	nt	i	i	i	i
CC1CCCN(c2cccc3c2S(=O)(=O)N([C@H](C)c2ccccc2)C[C@@H](COCc2ccccc2)O3)C1 (some centres not stated)	nt	i	i	i	i
Cc1cc(-c2nc3ccccc3o2)c2ccccc2n1	i	i	i	i	1.2
CC(=O)Nc1ccc(S(=O)(=O)NCC2CCN(C(=O)C(=O)c3cc4ccccc4o3)CC2)cc1	nt	i	i	i	i
Cc1csc(NC(=O)c2cccn2C)n1	i	i	12	i	i
COc1ccc2c(c1)[C@]1(C(=O)N2C)C2=C(CCCC2=O)Oc2cc(C)oc(=O)c21	nt	i	i	i	i
NCc1ccc(OCCCN2CCC(C(O)(C3=CCCC3)c3ccccc3)CC2)cc1 (configuration not stated)	nt	i	i	i	i
Nc1ncccc1OCc1ccc(Br)cc1	i	i	11	i	i
Clc1ccccc1-c1nc(N/N=C/c2cccnc2)c2ccccc2n1	i	i	i	i	i
CCOC(=O)C(=O)Nc1ccc2c(c1)OCO2	i	i	i	i	i
COC(=O)C1CN(Cc2ccc(F)cc2)CCS(=O)(=O)N1Cc1cn(Cc2ccccc2)nn1 (configuration not stated)	nt	i	i	i	i
Cc1ccc(S(=O)(=O)NCc2cn3c(C)csc3n2)cc1	i	i	i	i	i
COc1ccc(S(=O)(=O)N2CCN(C(=O)CSc3nc4ccccc4nc3N3CCCCC3)CC2)cc1	nt	i	i	i	i
SMILES	DAX1 inh-1	DAX1 inh-2	hgDAF-12 ag	hcDAF12 agonist	ssDAF12 agonist
COCc1cc(C)nc(SCc2ccc([N+](=O)[O-])cc2)c1C#N	4.6	i	i	i	i
Cc1cc(O)ccc1N=Cc1c(C(F)(F)F)[nH][nH]c1=O	4.4	i	i	i	i
CC(=O)c1ccc(N=Nc2c(C)[nH][nH]c2=O)cc1	5.5	i	i	i	i
Cc1ccc(NCc2ccccc2O)cc1	i	i	i	i	i
CC(C)(C)c1ccc(C(=O)Nc2cc(Cl)ccc2C(=O)O)cc1	nt	nt	i	i	i
Cc1cccc(Cl)c1-n1nnnc1C1(C)CSCC(=O)N1Cc1ccc(F)cc1 (configuration not stated)	nt	i	i	i	i

Screening data from PubChem BioAssay.
